Experimental findings from PubChem BioAssay (Tox21) are described below.

Results filed as inconclusive are left out. Unmarked numbers belong to inactive results. Calls come from the whole dose curve; as a rule, active = well fitted cell-killing curve with a large enough effect in the repeat runs; inconclusive = weak or mixed curves; inactive = flat fitted curve, though single readings scatter.
% is set by controls: 0 for no effect and ±100 for the full control effect.

The experiment is described as follows: qHTS assay to identify small molecule antagonists of the estrogen related receptor (ERR) signaling pathway from Tox21 library - cell viability counter screen (AID 1224834). Note: nearly all actives have a fitted effect of over 30% in size. As to conditions: ERR reporter cells viability, CellTiter-Fluor, 17.5 h; series mostly up to 92.4 µM; viability change, negative = cytotoxic: at the top concentration. The text has this:
National Center for Advancing Translational Sciences [NCATS]
NIH Chemical Genomics Center [NCGC]
U.S. Environmental Protection Agency [EPA]
National Institutes of Environmental Health Sciences [NIEHS]
National Toxicology Program [NTP]
U.S. Food and Drug Administration [FDA]
Estrogen related receptors (ERRs), the first orphan nuclear receptors discovered, play an important role in the control of cellular energy metabolism. ERRs are required for high-energy production in response to the environmental challenges. ERR-alpha was also identified as an adverse marker for breast cancer progression; ERR-alpha-positive tumors have a poor prognosis. To screen and to identify environmental compounds that perturb the ERR signaling pathways could provide valuable information for potential therapeutic or preventive measures in the treatment of metabolic disease. To differentiate true ERR antagonists or agonist from cytotoxic substances, the assay is multiplexed with cell viability assay.
Tox21 Assay Protocol Summary:
The ERR cells were dispensed at 2,000 cells/5 ul/well in 1536-well white plates using a Multidrop dispenser. After the assay plates were incubated at a 37 C/5% CO2 incubator for 6 hours, 23 nL of compounds dissolved in DMSO, positive and negative controls or DMSO only was transferred to the assay plate by a pin tool. The plates were incubated at 37 C for 17.5 hours. 1 ul/well of CellTiter-Fluor reagent was added into the assay plates using a Flying Reagent Dispenser. After 30-minute incubation at 37 C/5% CO2, the fluorescence intensity in the plates was measured using a ViewLux plate reader.
In the case of `CCOC(=O)COc1cc(-n2ncc(C(F)(F)F)c(C)c2=O)c(F)cc1Cl`, the “viability change, negative = cytotoxic” value was 0.393%. Consider `CCCCCCCCCC[N+](C)(C)[O-]`, for which the “viability change, negative = cytotoxic” value was 0.46%. The same measure for `CCCn1cc[n+](C)c1C`: -3.39%. `CCCCc1ccc2c(n1)[C@@H](c1ccc(OC)cc1C[C@H](C)C(=O)O)[C@H](C(=O)O)[C@H]2c1ccc2c(c1)OCO2`: the “viability change, negative = cytotoxic” value is -1.4%. As for `Nc1ccncc1N`, the figure is 9.09% [at 42.5 µM]; as for `CNC(=O)Nc1ccc(Cl)c(Cl)c1`, 0.421%; as for `CCOC(=O)C(=O)CCCCCCl`, 0.883% [at 42.5 µM].

`COc1cc(C(=O)OC(COCCC(C)C)CN2CCOCC2)cc(OC)c1OC` (stereo not given): the “viability change, negative = cytotoxic” value is -2.5% [at 42.5 µM].

As to `CC(C)C1CCC(O)CC1` (stereo not given), the “viability change, negative = cytotoxic” value is -0.567%. Take `NC(=O)N1c2ccccc2CC(=O)c2ccccc21`: the “viability change, negative = cytotoxic” value was 4.02% [at 42.5 µM]. For the compound `Nc1ccccn1`, the “viability change, negative = cytotoxic” value was -6.27%. As for `CCCC[N+](C)(CCCC)CCCC`, the figure is 7.29%; as for `C=C(C)C(=O)OCC1CCCO1` (stereo not given), 3.7%; as for `O=C(CO)[C@@H](O)[C@H](O)[C@H](O)CO`, -0.307%. As for `C[C@H]1C[C@H]2[C@@H]3CCC4=CC(=O)C=C[C@]4(C)[C@H]3C(=O)C[C@]2(C)[C@@]1(O)C(=O)CO`, the figure is -2.02% [at 42.5 µM]; as for `CC(C)(C)c1ccc(-c2ccc(C(C)(C)C)cc2)cc1`, -2.25%; as for `CCOc1ccc2nc(S(N)(=O)=O)sc2c1`, 1.34% [at 42.5 µM]. For `c1coc(CNc2ncnc3nc[nH]c23)c1`, the “viability change, negative = cytotoxic” value was -0.358%. As for `CC(C)COC(=O)c1ccc(N)cc1`, the “viability change, negative = cytotoxic” value was -4.31% [at 42.5 µM].

`CC1=C(C/C=C(\C)CCC[C@H](C)CCC[C@H](C)CCCC(C)C)C(=O)c2ccccc2C1=O`: the “viability change, negative = cytotoxic” value was 3.23% [at 42.5 µM].

As to `C=CC(=O)OCCCl`, the “viability change, negative = cytotoxic” value was -1.2%. The same measure for `C=C(C)C(=O)OCC(O)CO` (stereo not given): -5.51% [at 42.5 µM]; for `CN(C)C(=O)Oc1cccc([N+](C)(C)C)c1`: 1.36% [at 42.5 µM]; for `CCOC(=O)c1ccccc1`: 2.58%. As for `FB(F)F`, the figure is 1.48%; as for `CCCCCC(=O)OCCc1ccccc1`, 3.11%. As for `CC1CCC(CO)CC1` (stereo not given), the figure is 8.65%; as for `COc1ccc2cc1Oc1cc3c(cc1OC)CC[N+](C)(C)[C@H]3Cc1ccc(cc1)Oc1c(OC)c(OC)cc3c1[C@@H](C2)[N+](C)(C)CC3`, 1.1% [at 42.5 µM]; as for `CCCCCCCCCCCCSC`, -1.45%. On to `CN(C)C(=O)Oc1ccc[n+](C)c1`, for which the “viability change, negative = cytotoxic” value is 0.543% [at 42.5 µM].

For the compound `Cc1nc2ccc(CN(C)c3ccc(C(=O)N[C@@H](CCC(=O)O)C(=O)O)s3)cc2c(=O)[nH]1`, the “viability change, negative = cytotoxic” value was -0.162% [at 42.5 µM].

On to `COc1ccccc1OCC1CNC(=O)O1` (stereo not given), for which the “viability change, negative = cytotoxic” value was 2.33% [at 42.5 µM]. As for `CO/N=C(\C(=O)N[C@@H]1C(=O)N2C(C(=O)O)=C(CSc3nc(=O)c(O)nn3C)CS[C@H]12)c1csc(N)n1`, the figure is 4.11% [at 42.5 µM]. As for `Nc1ccn([C@@H]2O[C@H](CO)[C@@H](O)C2O)c(=O)n1` (stereo not given in full), the figure is 5.84%. Take `C[N+]12CCC(CC1)C(OC(=O)C(O)(c1ccccc1)c1ccccc1)C2` (stereo not given): the “viability change, negative = cytotoxic” value is 0.767% [at 42.5 µM]. The same measure for `CC(C#N)(CCC(=O)O)N=NC(C)(C#N)CCC(=O)O` (stereo not given): 3.85%; for `CCOC(=O)c1cnc2c(cnn2CC)c1NN=C(C)C`: -0.395% [at 42.5 µM]; for `CNCCO`: 7.8%.

In the case of `CCCCCCC#CC(=O)OC`, the “viability change, negative = cytotoxic” value is 4.19%. As for `CCOC(=O)CCC(=O)OCC`, the figure is 3.84%.
